Assay results reported in PubChem BioAssay AID686999 (Broad Institute, 2013).
Entries with a potency or affinity are not part of this list. Inconclusive results are not listed. Unmarked numbers belong to inactive results.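 The calls were made as follows: active = active in every separate test run, each with half-maximal potency at or under twice its top valid dose; inconclusive = the separate test runs give conflicting calls; inactive = inactive in every test run, including signal rising instead.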

Experiment: Cryptococcus growth inhibition by alamar blue – cell lysis, cherry-picks, replicate tests, mechanism study for C. neoformans antifungal project, dose response (AID 686999)
Conditions: 72 h; series mostly up to 35 µM; activity change, negative = inhibition: at the top concentration

| Compound | activity change, negative = inhibition |
| --- | --- |
| COc1ccc(CNC(=S)NCc2ccc(OC(C)C)cc2)cc1 | 13.2% |
| CCOC(=O)NC(=S)Nc1ccc(C(C)(C)C)cc1Br | -0.187% |
| CCCCNC(=S)N/N=C/c1ccc(C#N)cc1 | 13.6% |
| COc1ccccc1CNC(=S)NCc1ccc(Cl)cc1 | 15.5% |
| O=C(NC(=S)Nc1cccc(F)c1)c1cccc([N+](=O)[O-])c1 | 19.7% |
| COC(=O)C1=C(C)N(Cc2ccc(F)cc2)C(=S)NC1c1ccccc1 (stereo unspecified) | -0.405% [at 38 µM] |
| CCc1ccc(C(C)NC(=S)NCc2ccc(F)cc2)cc1 (stereo unspecified) | -1.97% |
| CCCCN1C(=S)NC[C@@H]1Cc1ccccc1 | -1.43% |
| Fc1ccccc1NC(=S)NCCc1cccc(Cl)c1 | 8.81% |
| Cc1ccc(C)c(NC(=O)C2(C)CCCN2C(=O)C(C)C)c1 (stereo unspecified) | 20.1% [at 56 µM] |
| CO[C@H]1CN(C)C(=O)c2cc(NC(=O)C3CC3)ccc2OC[C@@H](C)N(Cc2cncnc2)C[C@H]1C | 9.34% |
| COC(=O)C1=C(C)N(CC(C)C)C(=S)NC1c1cccc(F)c1 (stereo unspecified) | 10.4% [at 42 µM] |
| COCCN1C(=S)N[C@@H](c2ccccc2)C(C(=O)OC)=C1C | 1.85% [at 42 µM] |
| CCc1ccc(C(=O)NC(=S)NCc2cccnc2)cc1 | 6.98% |
| Cc1cc(Cl)ccc1NC(=S)NCc1ccc(F)cc1 | 12.4% |
| S=C(NCc1ccccc1)NCC1COc2ccccc2O1 (stereo unspecified) | 13.4% |
| CC(C)CC1(C)N=C(c2ccccc2)C(=S)N1 (stereo unspecified) | 24.5% |
| O=C(NC(=S)Nc1ccc(Br)cc1)C1CCC1 | 18.4% |
| COc1ccc(NC(=S)NCc2ccc(Cl)cc2)c(OC)c1 | 5.43% |
| COc1ccccc1NC(=S)NCc1ccccc1Cl | 8.26% |
| COc1cccc(NC(=S)NC(=O)Cc2ccc(Cl)cc2)c1 | 5.7% |
